Gli-Sufu block: Gli-Sufu pathway antagonists, primary screen, luciferase luminescence, Sufu-KO-LIGHT cells, uHTS; 340,000 compounds, 0.74% hits; inhibition, % at 5 µM; AID 588413, 2011; Sufu-KO-LIGHT fibroblasts, Gli luciferase reporter luminescence;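 active = inhibition above about 55%, limit read from the data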;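 also: 0% = DMSO-treated cells and 100% = wells with medium but no cells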
Shn3 3UTR inh: reduction of Shn3 3'UTR firefly luciferase signal, primary screen, Schnurri-3 inhibitor project, cell-based, Clone20 osteoblasts, set 2 | 360,000 compounds, 0.52% hits | Clone20 osteoblast Shn3 3'UTR firefly luciferase, 24 h | inhibition, % at 12.5 µM | AID 588674, 2011;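 active = mean inhibition of at least 75% with every replicate also reaching 75%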;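 also: 0% = median of neutral control wells and 100% = pilot-screen positive control compound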
697 NFkB inh: inhibitors of PMA/ionomycin-induced NF-kB reporter, 697 cells, primary screen, B-cell NF-kB inhibitor project, cell-based, luminescence, uHTS | 697 B-cell NF-kB luciferase reporter, 16 h | inhibition, % at 4 µM | 330,000 compounds, 0.33% hits; in the data active = inhibition above about 35%
Mdm2-MdmX inh: inhibitors of human Mdm2-MdmX association, primary screen, cell-based, luminescence, split luciferase, SaOS-2, uHTS. 330,000 compounds, 3% hits. AID 485346, 2010. inhibition, % at 8 µM. SaOS-2 split-luciferase Mdm2/MdmX complementation. Protein Mdm4 (Homo sapiens) + E3 ubiquitin-protein ligase Mdm2 (Homo sapiens), …;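 active = inhibition of at least 50% at 8 µM in the primary screen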
Target sequence (O15151 whole entry, looked up): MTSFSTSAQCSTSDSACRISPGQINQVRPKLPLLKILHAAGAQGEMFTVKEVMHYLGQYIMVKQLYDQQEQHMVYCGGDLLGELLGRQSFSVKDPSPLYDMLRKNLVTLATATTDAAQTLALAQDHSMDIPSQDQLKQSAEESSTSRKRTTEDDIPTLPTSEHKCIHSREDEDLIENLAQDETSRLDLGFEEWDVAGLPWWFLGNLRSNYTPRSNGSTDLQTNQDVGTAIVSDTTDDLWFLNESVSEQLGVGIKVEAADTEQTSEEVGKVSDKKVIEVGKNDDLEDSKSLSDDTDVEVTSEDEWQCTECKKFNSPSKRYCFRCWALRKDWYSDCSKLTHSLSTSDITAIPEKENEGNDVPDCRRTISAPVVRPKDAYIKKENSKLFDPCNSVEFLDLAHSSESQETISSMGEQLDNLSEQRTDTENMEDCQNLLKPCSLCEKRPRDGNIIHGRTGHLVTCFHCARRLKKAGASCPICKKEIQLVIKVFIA
Target sequence (Q00987 whole entry, looked up): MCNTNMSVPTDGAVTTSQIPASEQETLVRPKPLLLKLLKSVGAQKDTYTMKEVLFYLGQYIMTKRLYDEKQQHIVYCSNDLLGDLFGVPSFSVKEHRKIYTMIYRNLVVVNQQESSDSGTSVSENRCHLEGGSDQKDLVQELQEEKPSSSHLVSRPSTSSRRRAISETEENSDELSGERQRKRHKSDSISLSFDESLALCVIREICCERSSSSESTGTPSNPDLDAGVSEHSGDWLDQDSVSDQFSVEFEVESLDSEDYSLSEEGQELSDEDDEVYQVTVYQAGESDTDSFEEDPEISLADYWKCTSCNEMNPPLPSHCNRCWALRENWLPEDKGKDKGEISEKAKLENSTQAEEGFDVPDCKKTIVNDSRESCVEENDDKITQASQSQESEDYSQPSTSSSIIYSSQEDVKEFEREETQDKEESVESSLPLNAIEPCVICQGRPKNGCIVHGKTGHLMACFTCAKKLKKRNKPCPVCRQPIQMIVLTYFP
Jurkat NFkB inh: inhibitors of induced NF-kB luciferase reporter, primary screen, TCR NF-kB activation inhibitor project, cell-based, luminescence, uHTS. inhibition, % at 4 µM. AID 435003, 2010. Jurkat, PMA/ionomycin-induced NF-kB luciferase reporter. 330,000 compounds, 0.53% hits; in the data active = inhibition above about 50%
Mdm2-MdmX conf: Mdm2-MdmX complex disruptors, retested hits, confirmation, luminescence, single concentration | Mdm2-MdmX binding, luminescent assay | inhibition, % at 8 µM | shares compounds with Mdm2-MdmX inh | 10,000 compounds, 55% hits; in the data active = inhibition above about 40%
Full FLuc ctr: full-length luciferase signal inhibition, confirmation, counter-screen for Mdm2/MdmX interaction inhibitor project, cell-based, single concentration, SaOS-2. AID 504607, 2011. SaOS-2 full-length luciferase counterscreen, luminescence. inhibition, % at 8 µM. 6,200 compounds, 77% hits. shares compounds with Mdm2-MdmX inh;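 active = mean inhibition at 8 µM reaching about 37%, which flags the compound as non-specific, limit read from the data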;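 also: p53-null SaOS-2 cells with luciferase driven by a doxycycline-inducible promoter; compound on cells about two nights before reading with doxycycline added after day one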
* = called active by the depositor; · = no result given. Most compounds without a hit are left out; they make up all but 3.8% or so of the library.

SMILES	Gli-Sufu block	Shn3 3UTR inh	697 NFkB inh	Mdm2-MdmX inh	Jurkat NFkB inh	Mdm2-MdmX conf	Full FLuc ctr
Cc1nn(CC(=O)NCC(C)c2ccccc2)c(=O)c2cccn12 (centres undefined)	-13.9	-11.8	24.4	1.8	10.0	·	·
COc1cc(C(CCN2CCCC2)c2c(OC)cc(OC)c3ccc(=O)oc23)cc(OC)c1OC (centres undefined)	-13.5	6.5	25.2	-7.2	2.6	·	·
Cc1nc(N2CCN(c3ccccn3)CC2)c2c(C)c(C(=O)N3CCN(c4cccc(Cl)c4)CC3)sc2n1	20.1	11.3	-42.9	24.9	3.4	·	·
COc1cccc(CNCC(=O)NC(=O)NC2CCCC2)c1	0.8	-11.9	26.5	1.6	5.0	·	·
CC1CN(S(=O)(=O)c2ccc(C(=O)Nc3nnc(-c4ccc5c(c4)CCCC5)o3)cc2)CC(C)O1 (centres undefined)	2.7	48.0	-43.1	67.1*	6.0	31.9	59.2*
CC(C)Nc1nc(NCCN2CCCC2)c2sc(-c3ccccc3)cc2n1	·	4.5	·	·	·	·	·
Cc1nnnn1/C(=C\c1ccccc1)C(=O)OCC(=O)Nc1cccc(S(=O)(=O)N(C)C)c1	5.4	-1.5	-9.1	71.9*	6.5	39.4	34.0
CCOc1ccccc1NC(=O)/C=C/c1ccccc1[N+](=O)[O-]	-6.6	-18.2	9.7	13.6	-17.9	·	·
O=C(N/N=C/c1ccc(Cl)cc1)c1cc2c(s1)-c1ccccc1CC2	-7.0	0.3	-11.1	65.2*	40.6	60.5*	47.0*
Cc1cc2nc(-c3ccc(SCc4ccc(C(=O)O)cc4)nc3)[nH]c2cc1C	-4.2	-2.0	·	·	·	·	·
CCOC(=O)/C=c1\s/c(=C\c2sccc2C)c(=O)n1CC(=O)NCc1ccc(C)cc1	·	·	12.7	66.0*	5.6	13.7	·
N/C(=N\OC(=O)c1cccc2ccccc12)c1cccc([N+](=O)[O-])c1	-1.8	-6.2	-18.8	75.8*	-17.6	58.4*	127.9*
CC/C(=N\N=C1\SC(C)C(=O)N1Cc1ccco1)c1ccccc1 (centres undefined)	-3.4	-3.5	-5.0	-8.9	-9.9	·	·
CNc1cc([N+](=O)[O-])ccc1N/C=C/C(=O)c1cccs1	24.2	-26.6	1.0	26.8	-10.8	·	·
Cc1ccc(NC(=O)c2nc(S(=O)(=O)Cc3ccccc3)ncc2Cl)cc1	4.4	95.1*	-122.3	81.7*	17.8	63.3*	51.5*
Cc1ccc(-n2sc3ccccc3c2=O)cc1	-2.4	-42.8	-36.4	29.1	-25.1	·	·
CC(C)(C)OC(=O)N/N=C/c1cccn1-c1ccc([N+](=O)[O-])cc1	1.9	-16.5	-3.5	-12.3	-6.2	·	·
CCN(c1ccc(OC)cc1)c1ncnc2nc[nH]c12	-25.1	19.7	-31.8	63.2*	18.0	66.0*	36.4*
CCOc1ccccc1N1CC(C(=O)Nc2c(C)n(C)n(-c3ccccc3)c2=O)CC1=O (centres undefined)	-9.7	-0.6	12.8	6.7	7.7	·	·
COc1ccccc1NCCC(=O)OCC(=O)Nc1ccccc1Cl	5.4	-5.3	0.3	12.8	6.2	·	·
c1ccc(-c2cc(-c3nnc4n3N=C(c3ccc5ccccc5c3)CS4)[nH]n2)cc1	0.6	10.6	-19.6	56.9*	-5.4	78.3*	75.8*
CCOc1cc(CNCC(C)C)cc(Cl)c1OCc1ccccc1	20.4	20.6	4.8	5.9	5.1	·	·
Cc1cccc(C(=O)N2N=C(c3ccc(NS(C)(=O)=O)cc3)CC2c2cccs2)c1 (centres undefined)	-6.4	13.5	23.4	11.7	1.6	·	·
COc1ccccc1-c1nnc(Sc2nc([N+](=O)[O-])nn2C)o1	31.6	-40.4	16.2	77.6*	37.6	99.0*	49.9*
COc1cc(CN2CCc3ccccc3C2)cc([N+](=O)[O-])c1O	7.4	-5.0	-7.6	-13.6	2.7	·	·
SMILES	Gli-Sufu block	Shn3 3UTR inh	697 NFkB inh	Mdm2-MdmX inh	Jurkat NFkB inh	Mdm2-MdmX conf	Full FLuc ctr
COC(=O)c1ccc(COc2ccccc2/C=C(\C#N)C(=O)Nc2c(C)cccc2C)cc1	10.4	-19.4	-2.7	93.4*	-4.8	52.9*	41.8*
Cc1noc(C)c1S(=O)(=O)NC(=O)C1(C)CCN1C(=O)Cc1ccc(Cl)cc1Cl (centres undefined)	·	-7.7	·	·	·	·	·
C=CCn1c(SCc2c(C)noc2C)nc2sc3c(c2c1=O)CCCC3	14.2	41.4	-30.1	52.3*	22.5	55.3*	40.9*
Cc1ccc2nc3n(c(=O)c2c1)-c1cc2ccccc2cc1C(=O)NC3CC(C)C (centres undefined)	·	18.4	·	·	·	·	·
CCCCn1c(O)c(N=NC(=O)c2ccncc2)c2cc(Br)ccc21	-1.6	14.6	-15.6	64.0*	-9.3	40.2*	63.3*
O=C(Nc1ccc(F)cc1)c1nc(S(=O)(=O)Cc2ccccc2)ncc1Cl	37.0	94.5*	-59.1	95.8*	21.2	94.5*	52.1*
O=C(c1ccc(Cl)c(Cl)c1)N1CCC(=O)N(C(COCc2ccc(Cl)cc2)Cc2ccccc2)CC1 (centres undefined)	21.2	12.5	9.8	52.3*	-3.8	26.9	·
COc1ccc2c(c1)c(=O)oc1c(C)c(OCC(=O)N3CCc4ccccc4C3)ccc12	21.2	9.5	-3.5	52.7*	-5.9	13.2	·
Fc1ccc2cnc(CCO[C@H]3CCCCO3)cc2c1	-19.8	-76.8	-127.7	-10.2	5.5	·	·
COc1ccc(CNCC(O)(c2ccccc2)c2ccccc2)cc1	3.0	18.8	-2.5	22.6	3.1	·	·
O=C(N/N=C/c1sc(N2CCOCC2)nc1-c1ccccc1)c1cccc(S(=O)(=O)N2CCOCC2)c1	-0.3	83.8	-4.2	75.6*	11.0	69.7*	42.7*
S=C(NCc1ccco1)NCC1CCCO1 (centres undefined)	-3.1	2.7	10.3	-3.2	-3.4	·	·
Oc1ccc(Nc2nc(NCC3CCCO3)c3ccccc3n2)cc1 (centres undefined)	17.5	48.5	-2.6	37.2	4.5	·	·
CCOc1cc(CNCCO)cc(Br)c1OCc1ccccc1Cl	13.1	53.2	-11.6	68.4*	38.5	34.5	·
CCC(=O)Nc1ccc(C(=O)Cn2ncc(Cl)c(Cl)c2=O)cc1	5.7	·	-26.3	85.9*	-11.3	63.0*	43.4*
COc1ccc(-c2nn(C)c(=O)c3ccccc23)cc1NC(=O)Cn1nc(C)c2ccccc2c1=O	42.4	41.1	-11.0	57.4*	-8.1	22.5	·
Cc1cccnc1NC(=O)CCCNC(=O)c1ccc(Cl)cc1	6.0	-88.0	11.2	18.6	0.6	·	·
Cc1ccc2nc(NC(=O)C3CCN(S(=O)(=O)c4cccc5nsnc45)CC3)sc2c1	-14.6	46.4	-26.9	55.0*	-1.8	18.2	·
